High-throughput results from PubChem.
An excerpt weighted towards active compounds, which were near 1.6% of everything screened.
PERK inh – human PERK inhibition, primary cell-based screen; 220,000 tested, 0.17% active; CHO PERK-DD fusion, SEAP luminescence translation reporter; inhibition, % at 5.6 µM;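 active = inhibition above the mean inhibition of all tested compounds plus 3 SD, set separately per screening campaign, cut at about 2.9% in these data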;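 note: PERK kinase domain activated by AP20187 dimerizer at 100 nM; 0% = DMSO with dimerizer and 100% = rapamycin at 8.4 µM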
eIF4E-4G inh – inhibitors of eIF4E and eIF4G interaction in translation initiation; P63073+Q04637; TR-FRET eIF4E-eIF4GI(517-606) binding, 2 h; inhibition, % at 21.7 µM; 220,000 tested, 0.37% active; AID 782;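 active = inhibition above about 30%, limit read from the data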;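 note: 0% = full FRET control wells and 100% = background wells lacking eIF4GI fragment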
PABP polyA inh – blocks human PABP binding to poly(A) RNA | P11940 | fluorescence polarization | calls only at 35 µM | 290,000 tested, 1% active | AID 2014;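 note: calls also rest on retests at 20 µM and on dose response follow-up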
Target sequence (P11940 whole entry, looked up): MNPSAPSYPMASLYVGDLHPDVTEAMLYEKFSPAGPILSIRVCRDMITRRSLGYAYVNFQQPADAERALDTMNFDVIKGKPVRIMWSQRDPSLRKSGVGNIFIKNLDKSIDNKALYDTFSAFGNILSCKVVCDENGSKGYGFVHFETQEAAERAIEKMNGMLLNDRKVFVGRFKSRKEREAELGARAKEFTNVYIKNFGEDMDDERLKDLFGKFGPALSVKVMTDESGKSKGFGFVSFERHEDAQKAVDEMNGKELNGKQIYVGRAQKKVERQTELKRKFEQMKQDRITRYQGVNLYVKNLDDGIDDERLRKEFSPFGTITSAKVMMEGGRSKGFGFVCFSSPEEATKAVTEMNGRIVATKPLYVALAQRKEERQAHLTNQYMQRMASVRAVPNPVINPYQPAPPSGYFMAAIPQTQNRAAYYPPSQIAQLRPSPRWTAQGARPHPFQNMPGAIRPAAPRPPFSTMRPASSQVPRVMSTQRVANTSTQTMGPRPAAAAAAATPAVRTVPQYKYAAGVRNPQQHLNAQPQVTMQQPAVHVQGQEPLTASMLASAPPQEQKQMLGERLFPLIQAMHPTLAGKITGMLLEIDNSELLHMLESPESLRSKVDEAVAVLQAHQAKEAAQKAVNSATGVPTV
PABP1 MLLE inh – inhibitors of microRNA-mediated deadenylation, human PABP1 MLLE binding. P11940. GST-MLLE / FITC-PAM2 fluorescence polarization. inhibition, % at 20 µM. 360,000 tested, 0.36% active; in the data active = inhibition above about 35%, passing the limit was not always enough;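 note: plate controls were DMSO wells with GST-MLLE for no effect and wells lacking GST-MLLE protein for full effect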
eIF4H FP inh – inhibitors of RNA binding by human eIF4H | eIF4H fluorescence polarization binding assay | 290,000 tested, 0.94% active | AID 2012 | Q15056 | inhibition, % at 35 µM;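 note: calls also rest on retests at 20 µM and on dose response follow-up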
Starred values were filed as active, the others as inactive; [ ] = remark or other dose. Unless noted, the rule behind the calls is not given here.

`COc1ccc(C2C(C(=O)c3ccco3)=C(O)C(=O)N2c2nnc(C)s2)cc1OC` (centres undefined) gave PABP polyA inh inconclusive, PABP1 MLLE inh 44* and eIF4H FP inh inconclusive.
Cc1ccc(C)c2c1c1ccccc1n2C was read as PERK inh 0, eIF4E-4G inh 0, PABP polyA inh inactive, PABP1 MLLE inh 8 and eIF4H FP inh -2.
For Fc1cccc(CN2CCN(c3nc4nonc4nc3NC3CC3)CC2)c1 the results were PERK inh 1, eIF4E-4G inh 0, PABP polyA inh active, PABP1 MLLE inh 12 and eIF4H FP inh 90*.
`C=CCOn1c(=O)c(-c2cc3ccccc3o2)[n+]([O-])c2ccccc21` gave PERK inh 0, eIF4E-4G inh 3, PABP polyA inh active, PABP1 MLLE inh 1 and eIF4H FP inh 58*.
`CC(C)c1ccccc1NC1=CC(=O)CC(C)(C)C1` gave PERK inh 1, eIF4E-4G inh -1, PABP polyA inh inactive, PABP1 MLLE inh -12 and eIF4H FP inh -5.
`O=C(COc1c(F)c(F)c(C(F)(F)F)c(F)c1F)Nc1ccc(N2CCOCC2)c(Cl)c1` gave PERK inh -1, eIF4E-4G inh 5, PABP polyA inh inactive, PABP1 MLLE inh -2 and eIF4H FP inh -1.
Screening CC(NC(=O)c1ccncc1)c1ccc(Cl)cc1Cl (centres undefined) returned PABP polyA inh inactive, PABP1 MLLE inh -8 and eIF4H FP inh 0.
CC(C)c1ccc(NC(=O)C2(C)Cc3c(-c4cccc(C(F)(F)F)c4)ccnc3O2)cc1 (centres undefined) was read as PABP1 MLLE inh 8.
CN(C)C(=O)c1ccc(NC(=O)COc2cccc(Oc3ccccc3)c2)cc1 was read as PABP polyA inh active, PABP1 MLLE inh -2 and eIF4H FP inh 23.
For CC(C)C[C@@H](CNC(=O)OC(C)(C)C)NC(=O)c1nc[nH]c1C(=O)N[C@@H](CC(C)C)C(=O)CNC[C@H](CC(C)C)NC(=O)c1nc[nH]c1C(=O)N[C@@H](Cc1c[nH]c2ccccc12)C(=O)OC(C)(C)C the results were PABP1 MLLE inh -8.
`CCC(=O)N1CCN(c2ccc(NC(=S)NC(=O)c3ccc(OC)c([N+](=O)[O-])c3)cc2)CC1` gave PERK inh 0, eIF4E-4G inh -1, PABP polyA inh inactive, PABP1 MLLE inh 42* and eIF4H FP inh -3.
CCCCN1C(=O)C2(NNc3ccccc3O2)c2ccccc21 (centres undefined) was read as PERK inh 0, eIF4E-4G inh 0, PABP polyA inh inactive, PABP1 MLLE inh -87 and eIF4H FP inh 10.
For COc1cc(OC)c(NC(=O)c2ccc3c(SCC(=O)O)c4c(nc3c2)CCCC4)cc1Cl the results were PERK inh 1, eIF4E-4G inh -1, PABP polyA inh active, PABP1 MLLE inh 1 and eIF4H FP inh 81*.
For N=c1c(S(=O)(=O)c2ccc(Cl)cc2)cc2c(=O)n3ccccc3nc2n1Cc1ccco1 the results were PABP polyA inh active, PABP1 MLLE inh -39 and eIF4H FP inh 73*.
`COc1ccc2c(C(=O)CN3CCN(c4ccccc4)CC3)c[nH]c2c1` gave PERK inh 0, eIF4E-4G inh 0, PABP polyA inh active, PABP1 MLLE inh -36 and eIF4H FP inh 69*.
For CC(C)Cc1csc(NC(=O)c2ccc(Br)cc2)c1C(=O)O the results were PERK inh 3.2*, eIF4E-4G inh 3, PABP polyA inh inactive, PABP1 MLLE inh 7 and eIF4H FP inh -4.
O=C(C[n+]1cccc2ccccc21)c1ccc(Cl)cc1 was read as PABP polyA inh active, PABP1 MLLE inh -1 and eIF4H FP inh 71.
`O=C(O)C1C2CCC(C2)C1C(=O)NCCc1ccccc1` (centres undefined) gave PABP polyA inh inactive, PABP1 MLLE inh 9 and eIF4H FP inh -9.
For CCOC(=O)Cc1csc(/N=C/c2c(O)n(-c3ccccc3C(F)(F)F)c(=O)c3ccccc23)n1 the results were PERK inh 1, eIF4E-4G inh 4, PABP polyA inh inactive, PABP1 MLLE inh -58 and eIF4H FP inh -2.
Screening CCOc1ccc(S(=O)(=O)NCCC(=O)NCC2(N3CCCCC3)CCCCC2)cc1 returned PABP polyA inh active, PABP1 MLLE inh -7 and eIF4H FP inh 94*.
`CCCCNC(=O)CSc1nc(O)c(Cc2ccc(OC)cc2)c(=O)[nH]1` gave PERK inh 1, eIF4E-4G inh 4, PABP polyA inh inactive, PABP1 MLLE inh 0 and eIF4H FP inh -9.
O=C(C[n+]1cc(Br)cc2ccccc21)c1ccc(Br)cc1 was read as PABP polyA inh active, PABP1 MLLE inh -33 and eIF4H FP inh 81.
Cc1cc(NCCN2CCOCC2)n2c(nc3ccccc32)c1C#N was read as PERK inh 0, eIF4E-4G inh -26, PABP polyA inh inactive, PABP1 MLLE inh -14 and eIF4H FP inh -4.
Cc1cc(-c2csc(NC(=O)c3ccc(=O)[nH]c3)n2)c(C)n1Cc1ccco1 was read as PERK inh 1, eIF4E-4G inh 46*, PABP polyA inh inconclusive, PABP1 MLLE inh -22 and eIF4H FP inh inconclusive.
O=C(O)c1cccc(-c2ccc(/C=C3/SC(=Nc4ccccc4)N(Cc4cccnc4)C3=O)o2)c1 was read as PABP polyA inh active, PABP1 MLLE inh -10 and eIF4H FP inh 64*.
Screening O=C(NC(=S)Nc1cccc(S(=O)(=O)NC2=NCCC2)c1)c1cc(-c2ccco2)nc2ccccc12 returned PERK inh 1, eIF4E-4G inh 2, PABP polyA inh inactive, PABP1 MLLE inh 69 and eIF4H FP inh 76.
For COc1ccc(C(=O)O/N=C(\C)c2nccs2)cc1 the results were PERK inh 0, eIF4E-4G inh 1, PABP polyA inh inactive, PABP1 MLLE inh -9 and eIF4H FP inh -7.
`Cn1c(=O)c2c(-c3ccccc3)n(-c3ccc(N)cc3)cc2n(C)c1=O` gave PABP1 MLLE inh 57*.
For Cc1ccccc1NC(=O)C1CCN(S(=O)(=O)c2cccc3nonc23)CC1 the results were PABP polyA inh inactive, PABP1 MLLE inh -8 and eIF4H FP inh 0.
`Cc1cc(NC(=O)CSCC(=O)N(C)Cc2ccc(Cl)c(Cl)c2)no1` gave PABP polyA inh active, PABP1 MLLE inh -3 and eIF4H FP inh 29.
For O=C(NCCc1ccc(Cl)cc1)C1CCN(C(=O)c2ccc(F)cc2)CC1 the results were PABP polyA inh inactive, PABP1 MLLE inh -5 and eIF4H FP inh -16.
For COc1ccc(NC(=O)c2ccc(NCCN3C(=O)CCC3=O)c([N+](=O)[O-])c2)cc1 the results were PERK inh 1, eIF4E-4G inh 9, PABP polyA inh active, PABP1 MLLE inh -9 and eIF4H FP inh inconclusive.
For CN(c1ccc(C(=O)NC2CCCCC2)cc1)S(=O)(=O)c1ccccc1 the results were PABP polyA inh inactive, PABP1 MLLE inh 11 and eIF4H FP inh -6.
CCOC(=O)c1cc2sc(C)cc2n1CCCN1C(=O)c2ccccc2C1=O was read as PERK inh 0, eIF4E-4G inh 3, PABP polyA inh inactive, PABP1 MLLE inh 18 and eIF4H FP inh -9.
O=c1c2c3c(sc2n(CCN2CCCC2)c(=O)n1Cc1ccco1)CCCCC3 was read as PERK inh 0, eIF4E-4G inh 3, PABP polyA inh inactive, PABP1 MLLE inh 1 and eIF4H FP inh -6.
